Data taken from a collection of fitness landscapes (doi:10.1016/j.celrep.2020.107928).
Over roughly 81,000 sequences, “one-hybrid fitness for binding parS DNA” has its median near -0.17; the highest 2% begin near 0.51. The full list was thinned out, with the highest values kept by preference.

B1: Caulobacter ParB omega fusion; a variant is named by its letters at X, in order, B8GW30 (parent)
chain: MESVVVGEPGMSEGRRGLGRGLSALLGEVDAAPAQAPGEQLGGSREAPIEILQRNPDQPRRTFREEDLEDLSNSIREKGVLQPILVRPSPDTAGEYQIVAGERAWRAAQRAGLKTVPIMVRELDDLAVLEIGIIENVQRADLNVLEEALSYKVLMEKFERTQENIAQTIGKSXSHVANXMRLLXLPDEVQSYLVSGELTAXHARAIAAAADPVALAKQIIEGGLSVRETEALARKAPNLSAGKSKGGRPPRVKDTDTQALESDLSSVLGLDVSIDHRGSTGTLTITYATLEQLDDLCNRLTRGI

Variants of: B1
Assay: one-hybrid fitness for binding parS DNA (scaled: cognate 1, non-cognate 0); higher = stronger binding
Settings: with parS DNA site
Method in brief: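 Values were rescaled so that cognate is 1 and non-cognate is 0. Each is a fitness, the log change in a variant's read ratio to wild type from Illumina reads of plasmids before and after selection, with three replicate libraries pooled and variants under 10 reads dropped. Selection of the Caulobacter ParB libraries, four specificity codons randomised, used E. coli USO with a HIS3 reporter, site 19 bp from the promoter, on M9-minus-histidine with 0.1 mM IPTG and 5 mM 3-AT for 48 hours at 37°C.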

| Variant | one-hybrid fitness for binding parS DNA |
| --- | --- |
| TNVG | ≤ 0.2 |
| AFWR | ≤ 0.2 |
| TISC | ≤ 0.2 |
| RCEF | ≤ 0.2 |
| RSFD | ≤ 0.2 |
| RCFS | 1.03 |
| RSFP | ≤ 0.2 |
| RCFD | ≤ 0.2 |
| RPFS | ≤ 0.2 |
| RSFS | 1.01 |
| QAPG | ≤ 0.2 |
| YKDR | ≤ 0.2 |
| IDIG | ≤ 0.2 |
| RRYR | ≤ 0.2 |
| RRGF | ≤ 0.2 |
| RRCN | 0.452 |
| RRGG | 0.698 |
| RRCR | ≤ 0.2 |
| RRYK | ≤ 0.2 |
| RRGY | 0.361 |
| RRSY | 0.46 |
| RRSG | 0.711 |
| RRYG | 0.769 |
| DRSG | ≤ 0.2 |

| Variant | one-hybrid fitness for binding parS DNA |
| --- | --- |
| RRCG | 0.758 |
| QRNI | ≤ 0.2 |
| RLLW | 0.241 |
| FRGV | ≤ 0.2 |
| TALQ | ≤ 0.2 |
| TKKR | ≤ 0.2 |
| PENA | ≤ 0.2 |
| HIPD | ≤ 0.2 |
| EYSL | ≤ 0.2 |
| RRQG | 0.727 |
| RRDG | 0.888 |
| DRRG | ≤ 0.2 |
| DRDG | ≤ 0.2 |
| RRRG | 0.706 |
| NRRG | ≤ 0.2 |
| RRNE | ≤ 0.2 |
| RRQY | 0.441 |
| NRNG | ≤ 0.2 |
| RRQQ | ≤ 0.2 |
| RRNG | 0.704 |
| YVYG | ≤ 0.2 |
| RGYW | ≤ 0.2 |
| HTNV | ≤ 0.2 |
| TDNV | ≤ 0.2 |

| Variant | one-hybrid fitness for binding parS DNA |
| --- | --- |
| ASRA | ≤ 0.2 |
| KASS | ≤ 0.2 |
| EPDT | ≤ 0.2 |
| GAHV | ≤ 0.2 |
| SLDA | ≤ 0.2 |
| LSDS | ≤ 0.2 |
| IIGF | ≤ 0.2 |
| RRLG | 0.794 |
| RRLR | ≤ 0.2 |
| RRHY | 0.446 |
| RRLK | ≤ 0.2 |
| RRHG | 0.72 |
| RRHM | 0.424 |
| PSWH | ≤ 0.2 |
| LPFA | 0.253 |
| KMLG | ≤ 0.2 |
| FRSR | ≤ 0.2 |
| LSWR | ≤ 0.2 |
| TGKS | ≤ 0.2 |
| LTAC | ≤ 0.2 |
| RKSQ | ≤ 0.2 |
| RKNK | ≤ 0.2 |
| RKWP | ≤ 0.2 |
| RKST | 0.749 |

| Variant | one-hybrid fitness for binding parS DNA |
| --- | --- |
| RKWH | ≤ 0.2 |
| RKNT | 0.723 |
| RKSF | ≤ 0.2 |
| RKCK | ≤ 0.2 |
| RKNM | 0.234 |
| RKWT | 0.759 |
| RKCT | 0.803 |
| RKCY | 0.369 |
| AHCT | ≤ 0.2 |
| SYTS | ≤ 0.2 |
| LAQL | ≤ 0.2 |
| LSDG | ≤ 0.2 |
| ISTA | ≤ 0.2 |
| MTHL | ≤ 0.2 |
| CYFG | ≤ 0.2 |
| RKYF | ≤ 0.2 |
| RKIY | 0.352 |
| RKYK | ≤ 0.2 |
| RKYT | 0.868 |
| RKLN | 0.351 |
| RKHP | ≤ 0.2 |
| RKHH | ≤ 0.2 |
| RKPT | 0.412 |
| RKLH | 0.223 |

| Variant | one-hybrid fitness for binding parS DNA |
| --- | --- |
| RKHT | 0.756 |
| RKIT | 0.675 |
| RKLT | 0.856 |
| YKNL | ≤ 0.2 |
| VDMS | ≤ 0.2 |
| HRNI | ≤ 0.2 |
| NWKR | ≤ 0.2 |
| FKRH | ≤ 0.2 |
| TTLP | ≤ 0.2 |
| LGQS | ≤ 0.2 |
| DPGV | ≤ 0.2 |
| ITRV | ≤ 0.2 |
| WNTN | ≤ 0.2 |
| RKQH | ≤ 0.2 |
| RKDK | ≤ 0.2 |
| RKGT | 0.764 |
| RKDT | 0.832 |
| RKRT | 0.658 |
| RKGQ | ≤ 0.2 |
| RKQT | 0.729 |
| RKRQ | ≤ 0.2 |
| RKQP | ≤ 0.2 |
| RKRR | ≤ 0.2 |
| RKGM | 0.262 |

| Variant | one-hybrid fitness for binding parS DNA |
| --- | --- |
| RKDY | 0.38 |
| TDGD | ≤ 0.2 |
| RCPL | ≤ 0.2 |
| WHLG | ≤ 0.2 |
| CRRN | ≤ 0.2 |
| ITGW | ≤ 0.2 |
| RLNK | ≤ 0.2 |
| RLNE | ≤ 0.2 |
| RLDF | 0.229 |
| RLDC | 0.938 |
| RLDQ | ≤ 0.2 |
| RLNC | 0.94 |
| TYDG | ≤ 0.2 |
| RNSY | 0.399 |
| RNSM | 0.238 |
| RNRR | ≤ 0.2 |
| RNRT | 0.786 |
| RNWF | ≤ 0.2 |
| RNPT | 0.307 |
| RNWT | 0.535 |
| RNRM | 0.345 |
| RNYT | 0.66 |
| RNIT | 0.427 |
| RNWY | 0.275 |

| Variant | one-hybrid fitness for binding parS DNA |
| --- | --- |
| RNST | 0.746 |
| QFRW | ≤ 0.2 |
| LVVI | ≤ 0.2 |
| PETN | ≤ 0.2 |
| YEDL | ≤ 0.2 |
| KWKD | ≤ 0.2 |
| VTLP | ≤ 0.2 |
| HAAI | ≤ 0.2 |
| PKVP | ≤ 0.2 |
| RNHD | ≤ 0.2 |
| RNLT | 0.683 |
| RNQT | 0.74 |
| RNGT | 0.696 |
| RNLP | ≤ 0.2 |
| RNGY | 0.306 |
| RNLH | ≤ 0.2 |
| RNHT | 0.723 |
| RNQR | ≤ 0.2 |
| RNHN | 0.346 |
| RNQM | 0.228 |
| RNGR | ≤ 0.2 |
| QRGN | ≤ 0.2 |
| GVHD | ≤ 0.2 |
| VTSQ | ≤ 0.2 |

| Variant | one-hybrid fitness for binding parS DNA |
| --- | --- |
| MGWS | ≤ 0.2 |
| QCRG | ≤ 0.2 |
| QHQC | ≤ 0.2 |
| LAPW | ≤ 0.2 |
| HMRI | ≤ 0.2 |
| VDML | ≤ 0.2 |
| HQSC | ≤ 0.2 |
| DSFI | ≤ 0.2 |
| LCFF | ≤ 0.2 |
| ETSR | ≤ 0.2 |
| RNCT | 0.612 |
| RNCQ | ≤ 0.2 |
| RNCM | ≤ 0.2 |
| QRCF | ≤ 0.2 |
| DGSS | ≤ 0.2 |
| YRDA | ≤ 0.2 |
| AKTQ | ≤ 0.2 |
| RRIC | 0.71 |
| RRPM | 0.215 |
| RRPC | 0.796 |
| RRIY | 0.332 |
| RRIQ | ≤ 0.2 |
| SLCD | ≤ 0.2 |
| HGNW | ≤ 0.2 |

| Variant | one-hybrid fitness for binding parS DNA |
| --- | --- |
| EVCS | ≤ 0.2 |
| LNAY | ≤ 0.2 |
| AANM | ≤ 0.2 |
| ILWI | ≤ 0.2 |
| ALYC | ≤ 0.2 |
| RAAA | 0.592 |
| NAAA | ≤ 0.2 |
| RAFA | 0.624 |
| DAAA | ≤ 0.2 |
| NQKR | ≤ 0.2 |
| LMTS | ≤ 0.2 |
| GGWG | ≤ 0.2 |
| HSNS | ≤ 0.2 |
| QTKP | ≤ 0.2 |
| RHFR | ≤ 0.2 |
| RHAF | ≤ 0.2 |
| RHFK | ≤ 0.2 |
| RHAR | ≤ 0.2 |
| RHFC | 0.799 |
| RHAC | 0.933 |
| QLSE | ≤ 0.2 |
| TNGD | ≤ 0.2 |
| RMVA | 0.611 |
| DMVA | ≤ 0.2 |

| Variant | one-hybrid fitness for binding parS DNA |
| --- | --- |
| RMKA | 0.735 |
| EGMC | ≤ 0.2 |
| HPGG | ≤ 0.2 |
| CLLW | ≤ 0.2 |
| RCYT | 0.963 |
| RSDM | ≤ 0.2 |
| RDDT | ≤ 0.2 |
| RPDT | ≤ 0.2 |
| REYT | ≤ 0.2 |
| RSNN | 0.445 |
| REDT | ≤ 0.2 |
| RSDT | 0.696 |
| RSNP | ≤ 0.2 |
| RSNT | 0.911 |
| RCDT | 0.813 |
| RPYT | ≤ 0.2 |
| SYNF | ≤ 0.2 |
| QNNL | ≤ 0.2 |
| QNNR | ≤ 0.2 |
| VNTR | ≤ 0.2 |
| TLTC | ≤ 0.2 |
| VASF | ≤ 0.2 |
| ARLY | ≤ 0.2 |
| RSRT | 0.832 |

| Variant | one-hybrid fitness for binding parS DNA |
| --- | --- |
| RENT | ≤ 0.2 |
| RCRT | 0.818 |
| RCNT | 0.879 |
| RSYT | 0.846 |
| RDYT | ≤ 0.2 |
| RSRP | ≤ 0.2 |
| RSRH | 0.232 |
| RPRT | ≤ 0.2 |
| RPNT | ≤ 0.2 |
| RERT | 0.216 |
| SLNY | ≤ 0.2 |
| EHPE | ≤ 0.2 |
| LPKC | ≤ 0.2 |
| QHRW | ≤ 0.2 |
| TTHM | ≤ 0.2 |
| QPTM | ≤ 0.2 |
| YDPM | ≤ 0.2 |
| GMKG | ≤ 0.2 |
| RWFY | ≤ 0.2 |
| RWFS | 0.691 |
| RWAS | 0.876 |
| RWFN | ≤ 0.2 |
| RWAN | 0.26 |
| RWAD | ≤ 0.2 |

| Variant | one-hybrid fitness for binding parS DNA |
| --- | --- |
| GDED | ≤ 0.2 |
| SDVG | ≤ 0.2 |
| NRQA | ≤ 0.2 |
| NRSA | ≤ 0.2 |
| RRHA | 0.693 |
| NRGA | ≤ 0.2 |
| DRHA | ≤ 0.2 |
| DRSA | ≤ 0.2 |
| RRSA | 0.693 |
| RRGA | 0.749 |
| RRQA | 0.699 |
| NRHA | ≤ 0.2 |
| DRQA | ≤ 0.2 |
| RGGA | 0.285 |
| GDYT | ≤ 0.2 |
| HYRC | ≤ 0.2 |
| YDLT | ≤ 0.2 |
| IYQL | ≤ 0.2 |
| WAPR | ≤ 0.2 |
| MWAV | ≤ 0.2 |
| ANEG | ≤ 0.2 |
| LPHA | ≤ 0.2 |
| SKVC | ≤ 0.2 |
| PETH | ≤ 0.2 |

| Variant | one-hybrid fitness for binding parS DNA |
| --- | --- |
| RRDA | 0.851 |
| RRCA | 0.761 |
| RRLA | 0.815 |
| NRLA | ≤ 0.2 |
| NRNA | ≤ 0.2 |
| DRCA | ≤ 0.2 |
| RRNA | 0.627 |
| NRCA | ≤ 0.2 |
| DRLA | ≤ 0.2 |
| DRNA | ≤ 0.2 |
| QLGG | ≤ 0.2 |
| IAPM | ≤ 0.2 |
| RPYR | ≤ 0.2 |
| TTSM | ≤ 0.2 |
| ICYT | ≤ 0.2 |
| SEWR | ≤ 0.2 |
| RRYA | 0.813 |
| NRYA | ≤ 0.2 |
| RRRA | 0.501 |
